Assay results published in PubChem BioAssay (Tox21).
Unmarked numbers belong to inactive results. Records with an inconclusive call do not appear. Entries that show only a call come without a potency. Calls of active or inactive are those of the source. Unless noted, calls come from the whole dose curve; as a rule, active = well fitted curve in the direction sought with a large enough effect in the repeat runs; inconclusive = weak or mixed curves; inactive = no such curve, though single readings can be large; an effect the other way counts as inactive or inconclusive.

Columns and labels:
[1] = qHTS assay to identify small molecule HDAC inhibitors (AID 1259364); note: top concentration of the series differs between compounds; nearly all actives have a fitted effect of over 45% in size
How it was run: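 Homogeneous cell-based luminescent assay of endogenous class I/II HDAC activity; HCT-116 cells, 2 h compound exposure, 30 min HDAC-Glo development at RT.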

[2] = qHTS assay to identify small molecule HDAC inhibitors - cell viability counter screen (AID 1259365); note: series mostly up to about 92 µM; nearly all actives have a fitted effect of over 50% in size
How it was run: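 After overnight seeding at 1,500 cells per well, wild-type HCT-116 cultures took up compounds in DMSO for 2hr at 37 C. Viable cell content came from luminescence with CellTiter-Glo.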

[3] = qHTS assay to identify small molecule agonists of the sonic hedgehog signaling (Shh) pathway - cell viability counter screen (AID 1259366); note: nearly all actives have a fitted effect of over 50% in size
How it was run: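 Same-well cytotoxicity read. Gli1-Luc reporter 3T3 cells; compounds 24hr, 37C/5% CO2; CellTiter-Fluor fluorescence.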

[4] = qHTS assay to identify small molecule antagonists of the sonic hedgehog signaling (Shh) pathway - cell viability counter screen (AID 1259367); note: nearly all actives have a fitted effect of over 55% in size
How it was run: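 Using CellTiter-Fluor, viability of Gli1-Luc reporter 3T3 cells is read by fluorescence in the wells used for the Shh luciferase assay. Treatment lasts 23 hr with conditioned medium, then reagent 1 hr at 37C.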

[5] = qHTS assay to identify small molecule agonists of the sonic hedgehog signaling (Shh) pathway (AID 1259368; calls by dose curve;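 note: NIH/3T3-derived 3T3Gli1-Luc cells carrying a stable Gli1-driven firefly luciferase reporter; series mostly up to about 92 µM; nearly all actives have a fitted effect of over 15% in size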)
How it was run: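 Steps: seed 3T3 Gli1-Luc cells, incubate 4 hr at 37 C, pin-transfer compounds in DMSO alongside a positive control, incubate 24 hr, add luciferase detection reagent, wait 30 min at room temperature, read luminescence.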

[6] = qHTS assay to identify small molecule antagonists of the sonic hedgehog signaling (Shh) pathway (AID 1259369; calls by dose curve; note: nearly all actives have a fitted effect of over 45% in size)
How it was run: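 Inhibition of Shh signalling is measured as reduced Gli1-response-element firefly luciferase output in an NIH/3T3-derived stable reporter clone stimulated with conditioned medium for 24hr.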

[7] = target: Estrogen receptor beta (Homo sapiens) (UniProt Q92731); test: qHTS assay to identify small molecule agonists of the estrogen receptor beta (ER-beta) signaling pathway (AID 1259377; active = well fitted activation curve with a large enough effect in the signal ratio in the repeat runs, not every such curve was filed as active; the % refers to the signal ratio)
Chain of Estrogen receptor beta (Homo sapiens) (Q92731 whole entry, looked up): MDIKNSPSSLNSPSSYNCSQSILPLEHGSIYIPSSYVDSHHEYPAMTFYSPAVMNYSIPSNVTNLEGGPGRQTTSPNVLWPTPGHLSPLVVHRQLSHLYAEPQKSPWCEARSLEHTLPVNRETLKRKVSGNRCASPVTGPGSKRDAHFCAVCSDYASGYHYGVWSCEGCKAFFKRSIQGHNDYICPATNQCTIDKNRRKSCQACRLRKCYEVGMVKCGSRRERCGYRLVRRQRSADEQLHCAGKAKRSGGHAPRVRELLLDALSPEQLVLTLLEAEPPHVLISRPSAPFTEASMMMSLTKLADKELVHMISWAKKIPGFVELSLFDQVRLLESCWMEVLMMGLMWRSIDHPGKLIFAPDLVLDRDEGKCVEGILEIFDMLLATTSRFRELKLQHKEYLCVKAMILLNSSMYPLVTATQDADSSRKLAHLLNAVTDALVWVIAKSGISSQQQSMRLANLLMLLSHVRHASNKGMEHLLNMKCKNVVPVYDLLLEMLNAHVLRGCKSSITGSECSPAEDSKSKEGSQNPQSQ
How it was run: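 Read-out: beta-lactamase FRET fluorescence. Cell line: ER-beta-UAS-bla HEK293T in 2% charcoal-stripped FBS. Exposure: 16 hr at 37C. Substrate step: 2 h at room temperature.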

[8] = target: Estrogen receptor beta (Homo sapiens) (UniProt Q92731); test: qHTS assay to identify small molecule antagonists of the estrogen receptor beta (ER-beta) signaling pathway (AID 1259378; active = well fitted inhibition curve with a large enough effect in the signal ratio in the repeat runs, not every such curve was filed as active; the % refers to the signal ratio; note: potency is the fitted concentration of half-maximal effect)
How it was run: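 Antagonist mode: compounds added to beta-lactamase reporter HEK293T ER-beta-UAS cells stimulated with E2 (1nM final), 16 hr at 37C. LiveBLAzer B/G FRET substrate, 2 hours room temperature, fluorescence read-out.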

[9] = qHTS assay to identify small molecule agonists of the androgen receptor (AR) signaling pathway in the presence of an antagonist - cell viability counter screen (AID 1259379);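 note: MDA-kb2 human breast cancer cells carrying an MMTV luciferase reporter; series mostly up to about 92 µM; nearly all actives have a fitted effect of over 25% in size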
How it was run: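 Fluorescence from CellTiter-Fluor, added after 15 hr and read 1 hr later, gave cell viability. Cells were MDA-kb2 exposed to compounds (15 concentrations) in the presence of 3.0uM nilutamide at 37C, 0% CO2.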

[10] = qHTS assay to identify small molecule agonists of the estrogen receptor beta (ER-beta) signaling pathway - cell viability counter screen (AID 1259380); note: nearly all actives have a fitted effect of over 30% in size
How it was run: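 Same-well viability counter screen. Cells: ER-beta-UAS-bla HEK293T, plated 6 hr before compound, in 2% charcoal-stripped FBS. Compound exposure 16 hr, 37C; viability by CellTiter-Glo luminescence after 30 min at room temperature.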

SMILES	Potency [1]	outcome [2]	outcome [3]	outcome [4]	outcome [5]	Potency [6]	Potency [7]	Potency [8]	outcome [9]	outcome [10]
Cn1nnc2c(C(N)=O)ncn2c1=O	inactive	inactive	inactive	inactive	inactive	inactive	inactive	inactive	inactive	inactive
CC(=O)CC(=O)OC(C)(C)C	inactive	inactive	inactive	inactive	inactive	inactive	inactive	inactive	inactive	inactive
CC1c2ccccc2CN1NC(=O)c1ccc(Cl)c(S(N)(=O)=O)c1 (stereo not given)	inactive	inactive	inactive	inactive	inactive	inactive	inactive	inactive	inactive	inactive
CCCCCCCCCOC(=O)c1ccccc1C(=O)OCCCCCCCCC	inactive	inactive	inactive	inactive	inactive	inactive	inactive	inactive	inactive	inactive
NCC1(Cc2noc(=O)[nH]2)CCCCC1	inactive	inactive	inactive	inactive	inactive	inactive	inactive	inactive	inactive	inactive
CC(N)CCCC(C)(C)O (stereo not given)	inactive	inactive	inactive	inactive	inactive	inactive	inactive	inactive	inactive	
CCC(C)OC(C)CC (stereo not given)	inactive	inactive	inactive	inactive	inactive	inactive	inactive	28.3 µM (active)	inactive	
C=CCSSCCC	inactive	inactive	inactive	inactive	inactive	inactive	inactive	inactive		inactive
Cc1ccc(C(=O)O)cc1[N+](=O)[O-]	inactive	inactive	inactive	inactive	inactive	inactive	inactive	inactive	inactive	inactive
O=Cc1ccccc1Cl	inactive	inactive	inactive	inactive	inactive	inactive	inactive	inactive	inactive	inactive
Cc1ccccc1C(N)=O	inactive	inactive	inactive	inactive	inactive	inactive	inactive	inactive	inactive	inactive
Cn1c(=O)c2c(ncn2CCO)n(C)c1=O	inactive	inactive	inactive	inactive	inactive	inactive	inactive	inactive	inactive	inactive
CC(C)C[C@@H]1[C@H](c2ccccc2)OC(=O)N1CCCN1CCCCCC1	inactive	inactive	inactive	inactive	inactive	inactive	inactive	inactive	inactive	inactive
CC(C)(CO)C(O)C(=O)NCCCO (stereo not given)	inactive	inactive	inactive	inactive	inactive	inactive	inactive	inactive	inactive	inactive
CC12CCC(C1)C(C)(C)C2O (stereo not given)	inactive	inactive	inactive	inactive	inactive	inactive	inactive	inactive	inactive	inactive
CC1(C)Oc2ccc(C#N)cc2[C@@H](N2CCCC2=O)[C@@H]1O	inactive	inactive	inactive	inactive	inactive	inactive		inactive		inactive
CCNC(=O)NCc1cccc(Cl)c1	inactive	inactive	inactive	inactive	inactive	inactive			inactive	
Cc1ccnc(N)c1	inactive	inactive	inactive	inactive	inactive	inactive		inactive	inactive	inactive
CCCCOCCOC(=O)COc1ccc(Cl)cc1Cl	inactive	inactive	inactive	inactive	inactive	inactive		inactive	inactive	inactive
CCC[C@@H]1C[C@@H](C(=O)N[C@@H]([C@H]2O[C@H](SC)[C@H](O)[C@@H](O)[C@H]2O)[C@@H](C)O)N(C)C1	inactive	inactive	inactive	inactive	inactive	inactive		inactive	inactive	inactive
NCc1ccc(S(N)(=O)=O)cc1	inactive	inactive	inactive	inactive	inactive	inactive		inactive	inactive	inactive
O=C(O)CSCC(=O)NC1CCSC1=O (stereo not given)	inactive	inactive	inactive	inactive	inactive	inactive		inactive		inactive
O=NN(CCCl)C(=O)NC1CCCCC1	inactive	inactive	inactive	inactive	inactive	inactive		inactive	inactive	inactive
